# TDP1 cell noCPT: qHTS for Inhibitors of human tyrosyl-DNA phosphodiesterase 1 (TDP1): qHTS in cells in absence of CPT | DT40 Tdp1-/- hTDP1 cells, no CPT, ATP luminescence, 48 h | Potency, µM (doses to about 46.2 µM), for inactives: at the highest dose activity change, negative = growth inhibition, actives largely listed as inhibitors | 15% of 420,000 active | AID 686978, 2013; note: % is set by controls: 0 for no effect and ±100 for the full control effect; nearly all actives have a fitted effect of over 55% in size
#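 Camptothecin absent (DMSO only). Human TDP1-complemented DT40 knockout cells, 400 cells/well, 37 °C for minimum 48 hr; ATP measured via CellTiter-Glo, 30 min dark incubation, luminescence.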
# TDP1 cell CPT: DT40-hTDP1 cell growth loss with CPT | chicken DT40 Tdp1-/-;hTDP1 cells + 20 nM CPT, ATP luminescence, 48 h | Potency, µM (series often up to 46.2 µM), for inactives: at the top dose activity change, negative = growth inhibition, hits mostly inhibitors | 12% of 420,000 active; note: % is set by controls: 0 for no effect and ±100 for the full control effect; nearly all actives have a fitted effect of over 55% in size
#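 Cell growth measured by CellTiter-Glo luminescence after a minimum 48 h, 37 C compound exposure with 20 nM CPT in Tdp1-knockout DT40 cells stably expressing hTDP1, seeded 400/well; qHTS titration format.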
# TDP1 block: inhibitors of human tyrosyl-DNA phosphodiesterase TDP1. recombinant TDP1, AlphaScreen DNA substrate cleavage. 0.28% of 350,000 active. Potency, µM (doses to about 130 µM), for inactives: at the highest dose activity change, negative = inhibition, actives largely listed as inhibitors; note: % is set by controls: 0 for no effect and ±100 for the full control effect; nearly all actives have a fitted effect of over 40% in size
# Target sequence (Q9NUW8 whole entry, looked up): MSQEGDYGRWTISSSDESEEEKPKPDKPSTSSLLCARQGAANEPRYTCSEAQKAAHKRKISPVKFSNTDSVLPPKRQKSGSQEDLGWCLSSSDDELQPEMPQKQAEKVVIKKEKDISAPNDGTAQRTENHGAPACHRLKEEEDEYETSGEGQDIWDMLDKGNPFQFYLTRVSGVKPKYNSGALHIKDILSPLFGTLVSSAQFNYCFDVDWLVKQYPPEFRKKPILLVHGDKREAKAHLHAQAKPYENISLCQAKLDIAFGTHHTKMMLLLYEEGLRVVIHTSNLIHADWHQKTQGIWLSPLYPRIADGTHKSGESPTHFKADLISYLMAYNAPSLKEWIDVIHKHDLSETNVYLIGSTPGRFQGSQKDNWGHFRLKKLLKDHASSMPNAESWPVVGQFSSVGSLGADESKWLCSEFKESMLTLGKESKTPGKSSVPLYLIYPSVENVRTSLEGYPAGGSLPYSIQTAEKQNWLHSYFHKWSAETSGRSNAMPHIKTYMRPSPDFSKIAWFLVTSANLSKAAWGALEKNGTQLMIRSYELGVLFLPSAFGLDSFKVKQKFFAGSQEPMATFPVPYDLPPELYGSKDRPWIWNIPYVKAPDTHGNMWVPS
#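 Here, a 5' biotin and 3' phosphotyrosine-FITC DNA oligonucleotide reports Tdp1 activity: intact substrate bridges AlphaScreen beads, while cleavage leaves a 3' phosphate and drops signal. All incubations at room temperature.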
# ClpP mod: qHTS Assay for Activators of ClpP. 1.9% of 340,000 active. Potency, µM (top dose mostly 57.5 µM), without a hit: at the top dose activity change, negative = active. AID 651965, 2013. purified B. subtilis ClpP, FRET peptide cleavage, 20 min. ATP-dependent Clp protease proteolytic subunit (Bacillus subtilis (strain 168)), P80244; active = well fitted falling curve with a large enough effect; inconclusive = small, poorly fitted or top-dose-only effect; inactive = no such curve, though single readings can be large or run the other way; note: the source files actives as falling curves though it sought activators and does not explain the sign; nearly all actives have a fitted effect of over 65% in size
#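 FRET quenching reversal measured ClpP activation: 10 microg/mL B. subtilis ClpP at pH 8 with the FRET-FV decapeptide, read at 430 nm after 320 nm excitation. The 20-min minus 0-min signal was scaled between DMSO/no-enzyme wells and ADEP (5.8 microM final).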
# * hit, by the source's call; ? = inconclusive; / = no result given; ! = a repeat was not active; [ ] = another dose, or the depositor's remark. An excerpt weighted towards active compounds, which were near 17% of everything screened. Unless noted, calls come from the whole dose curve; as a rule, active = well fitted curve in the direction sought with a large enough effect; inconclusive = small, poorly fitted or top-dose-only effect, or another doubt; inactive = no such curve, though single readings can be large; an effect the other way counts as inactive or inconclusive. Potency is the fitted concentration of half-maximal effect.
SMILES,TDP1 cell noCPT,TDP1 cell CPT,TDP1 block,ClpP mod
CCn1c(-c2ccccc2F)nc2cc(C(=O)NCC3CCOCC3)cc(NC(C)=O)c21,-21%,23%[9.04 µM],/,/
COc1ccc(C(=O)N[C@H](C(=O)OCCCOC(=O)[C@@H](NC(=O)c2ccc(OC)cc2)C(C)C)C(C)C)cc1,?,23µM*,/,11%
Cc1cc(C)nc(NN=CC2=C(N3CCOCC3)/C(=C/c3ccc(Cl)cc3)CC2)n1,8.2µM*,12µM*,/,/
CCN(Cc1ccccc1)C(=O)c1nc(-c2cccc(F)c2)n2c1CCCCC2,?,?,10%,-1%
COc1cc(C(=O)OCC(=O)N2CCC(Cc3ccccc3)CC2)cc(OC)c1OC,16µM*,?,/,-2%
CCOC(=O)c1ccc(NC(=O)CN2C(=O)CC(c3ccc(C)c(C)c3)=Nc3ccccc32)cc1,?,?,5%,-3%
C=CCCCCCCCCC(=O)OC,-29%,-4%,-6%,/
COc1ccccc1CN(C)CC(=O)Nc1ccc(Cl)cc1F,?,?,-6%,1%
CCOc1cc(C2C3=C(CC(C)(C)CC3=O)Nc3n[nH]c(C)c32)ccc1O (stereo unspecified),-24%,-5%,-8%,/
CCOC(=O)C[C@H]1c2ccc(C(F)(F)F)cc2S(=O)(=O)N1C(C)(C)C,?,11µM*!,/,-3%
O=C(NCCN1CCc2ccccc2C1)Nc1ccc([N+](=O)[O-])cc1,23µM*,?,2%,-1%
CN(c1cccc(NC(=O)c2ccc(C(C)(C)C)cc2)c1)S(C)(=O)=O,21µM*,23µM*,5%,/
CCn1nc(C)c([N+](=O)[O-])c1C(=O)NNC(=O)c1ccc(Cl)cc1,0%,-2%,-1%,-10%
Cc1ccc(C)c2[nH]c(=O)c(CN(CC3CCCO3)S(=O)(=O)c3ccc4c(c3)OCCO4)cc12 (stereo unspecified),16µM*,?,3%,-18%
C[C@H](CO)N1C[C@H](C)[C@@H](CN(C)C(=O)c2ccc3ccn(C)c3c2)OCc2cn(nn2)CCCC1=O,-17%,14%,/,-9%
CCCn1nc(C(=O)Nc2nc3ccccc3[nH]2)c2ccccc2c1=O,16µM*,?,3%,/
Cc1cccc(C(=O)NCC(=O)OCc2cc(=O)n3nc(C)sc3n2)c1,3%,-1%,-2%,-8%
COc1ccc(F)cc1-c1cc(C(=O)NCc2cccc(C(F)(F)F)c2)[nH]n1,?,?,/,-6%
COC(=O)[C@H](COC(C)(C)C)NC(=O)O[C@@H]1C(=O)c2cc(Br)ccc2O[C@H]1c1ccc2c(c1)OCO2,/,/,4%,/
O=C(N/N=C\c1ccccc1O)c1ccccc1O,0.53µM*,0.53µM*,32µM*,/
COc1ccc(S(=O)(=O)NCC(=O)NCCc2ccc(OC)c(OC)c2)cc1,-29%,-8%,/,1%
COc1cc(C(=O)Nc2cc3c(cc2N2CCCCC2)n(C)c(=O)n3C)cc(OC)c1OC,15µM*,21µM*,7%,-4%
COc1ccccc1/C=C1\SC(=S)N(CCC(=O)Nc2nnc(C)s2)C1=O,-26%,?,-7%,/
c1coc(CSc2ncnc3c2oc2ccccc23)c1,8.2µM*,11%,/,/
CCN(CC(O)Cn1c2ccccc2c2ccccc21)S(=O)(=O)c1ccc(C)cc1 (stereo unspecified),?,29µM*,-1%,?
SMILES,TDP1 cell noCPT,TDP1 cell CPT,TDP1 block,ClpP mod
CCCCNC(=O)C[C@@H]1C[C@@]2(C(=O)OCC)CCC=C2N(Cc2ccc(Cl)cc2Cl)C1=O,16µM*,?,/,-1%
O=C(c1cccc(F)c1)N1CCC2(CCCN(c3ccccc3)C2)CC1,?,-1%,/,/
Cc1cc(C(=O)OCn2nnc3ccccc3c2=O)c(C)n1-c1ccccc1,18µM*,?,8%,-5%
COCCNC(=O)c1ccc(-c2cn[nH]c2)c2ccoc12,-3%,?,/,5%
CCOC(=O)c1cnc2ccc(C(=O)OC)cc2c1Nc1ccc(C(=O)O)cc1,-8%,-16%,4%,/
O=C(/C=C/c1ccc(F)cc1)N1CCN(c2ccccn2)CC1,-23%,-25%,-4%,-2%
Cc1cccc(C)c1NC(=S)Nc1ccc(Cl)c(Cl)c1,?,?,3%,/
COCCn1c(N2CCN(c3ccccc3)CC2)nc2c1c(=O)n(C)c(=O)n2C,?,-26%,2%,/
COC(=O)c1cccc(-c2ccc(C(c3c(C)[nH][nH]c3=O)c3c(C)[nH][nH]c3=O)o2)c1,23µM*,7.3µM*,9%,/
c1ccc(C[C@H]2CN=C(Nc3ccccc3)N2CCC2CCCC2)cc1,15µM*,?,-1%,-1%
CC(=O)O[C@H]1[C@H](O)[C@H](Oc2c(O)c(C)c3c4c2[C@@H](C)CC[C@@H]4[C@@H](C)C[C@H]3C=C(C)C)O[C@@H](C)[C@H]1O,18µM*,?,7%,-3%
CCCCn1nnnc1C(c1ccccc1)N1CCN(c2ccc(OC)cc2)CC1 (stereo unspecified),?,?,/,-13%
Oc1c(N=Nc2nn[nH]n2)ccc2ccccc12,16µM*,16µM*,/,-2%
CCC(c1nnnn1Cc1ccccc1)N(Cc1ccco1)Cc1cc2cc(OC)ccc2[nH]c1=O (stereo unspecified),21µM*,16µM*,7%,-17%
CC(=O)CCc1c(C)[nH]c2ccccc2c1=O,-14%,-19%,1%,-4%
Cc1ccc(OCCCN2CCC(C(O)(c3ccccc3)c3ccccc3)CC2)cc1,?,?,/,-3%
CS(=O)(=O)Nc1cccc(-c2cc(NC=O)c3ncc(-c4ccc(F)c(Cl)c4)n3c2)c1,15µM*,9.2µM*,/,-25%
CC1=CC(C)C2(COC(c3ccc[n+](C)c3)OC2)C(C)C1 (stereo unspecified),3.7µM*,5.8µM*,2%,1%
COc1ccc(CCNCc2ccccc2N2CCCC2)cc1,?,18µM*,/,/
COc1c(NC=O)c2c(c([N+](=O)[O-])c1OC)C(=O)OC2,-11%,-13%,/,/
CC(C)(C)OC(=O)N(Cc1ccccc1)Cc1ccccc1OCc1cccc(NC(=O)C2CCC2)c1,16µM*,?,/,-1%
O=C1Nc2ccc3c(c2C1=Cc1cc2c(cc1Br)OCO2)OCO3,4.6µM*,3.3µM*,/,-2%
Cc1c(Cl)cccc1-n1ncc(C(=O)NC2CCCCC2)c1C1CCN(C(=O)OC(C)(C)C)CC1,?,?,3%,-1%
Cc1ccc(-c2c(C(=O)NCc3ccccc3)oc(=O)c3ccccc23)cc1,?,?,9%,-2%
C[C@]12C[C@H](O)C3[C@@H](CCC4=CC(=O)CC[C@@]43C)[C@@H]1CC[C@@H]2C(=O)CO (stereo partly specified),/,/,10%,/
CN(C)C(=O)c1ccc(NC(=O)c2cccc(S(=O)(=O)N3CCCc4ccccc43)c2)cc1,16µM*,23µM*,/,/

# Bioassay records as filed in PubChem.
